Test results published in PubChem BioAssay AID1382 (National Center for Advancing Translational Sciences (NCATS), 2008).
Results filed as inconclusive are left out. The source made the active and inactive calls.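 The calls were made as follows: active = inhibitors giving a complete concentration-response curve with high efficacy; inconclusive = inhibitors giving only a partial curve with partial efficacy; inactive = the rest.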

What follows are compounds tested against Lysosomal acid glucosylceramidase (Homo sapiens) (UniProt P04062) (assay: Confirmation Concentration-Response Assay for Glucocerebrosidase Inhibitors). Details: purified GBA, resorufin glucoside fluorescence, 20 min; series mostly up to 63.5 µM; inhibition: at the top concentration.
Sequence of Lysosomal acid glucosylceramidase (Homo sapiens) (P04062 whole entry, looked up): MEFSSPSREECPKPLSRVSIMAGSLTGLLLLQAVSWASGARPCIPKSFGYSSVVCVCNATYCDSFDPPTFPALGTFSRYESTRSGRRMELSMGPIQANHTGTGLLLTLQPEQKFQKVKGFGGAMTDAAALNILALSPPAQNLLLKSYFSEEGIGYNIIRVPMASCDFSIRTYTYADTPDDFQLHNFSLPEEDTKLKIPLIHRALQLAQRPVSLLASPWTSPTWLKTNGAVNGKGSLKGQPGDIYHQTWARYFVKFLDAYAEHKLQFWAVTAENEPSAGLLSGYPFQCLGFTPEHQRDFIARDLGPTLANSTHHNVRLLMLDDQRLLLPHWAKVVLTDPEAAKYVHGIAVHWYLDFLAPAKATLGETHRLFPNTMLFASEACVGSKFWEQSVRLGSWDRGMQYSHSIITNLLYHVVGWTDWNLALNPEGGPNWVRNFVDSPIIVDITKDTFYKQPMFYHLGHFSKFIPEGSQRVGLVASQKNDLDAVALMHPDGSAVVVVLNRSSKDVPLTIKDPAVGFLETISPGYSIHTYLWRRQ
Text: NCGC Assay Overview: NIH Molecular Libraries Screening Centers Network [MLSCN] NIH Chemical Genomics Center [NCGC] MLSCN Grant: XO1-MH078932-01 Beta-glucocerebrosidase catalyzes the hydrolysis of beta-glucocerebroside to glucose and ceramide. The inherited deficiency of beta-glucocerebrosidase results in Gaucher disease, which is characterized by a wide variety of symptoms including hepatosplenomegaly, anemia, thrombocytopenia, bony lesions and bone marrow infiltration with characteristic storage cells, known as Gaucher cells. There are also forms of the disorder affecting the central nervous system. Patients with the same genotypes can manifest with diverse clinical presentations and it is believed that improper folding and trafficking of beta-glucocerbrosidase may contribute to the phenotypes observed. Low molecular weight molecules, acting as chaperones, may potentially restore trafficking of misfolded beta-glucocerebrosidase from the endoplasmic reticulum to the lysosomes, thereby enhancing functional lysosomal beta-glucocerebrosidase activity. Using normal beta-glucocerebrosidase, an assay was developed to screen for small molecule inhibitors that could potentially act as molecular chaperones on the mutant forms [developed with NIH investigator Dr. Ellen Sidransky's laboratory]. A pro-fluorescent substrate was chosen for a screen against a small molecule library. The beta-glucocerebrosidase assay used Resorufin beta-D-Glucopyranoside (Marker Gene Technology Inc.), generating a red fluorescent product. The Km for the Resorufin beta-D-Glucopyranoside was determined to be 71.2 uM. The IC50 values of Conduritol B Epoxide, a known glucocerebrosidase inhibitor, was determined to be 87.5 uM. All compounds were screened in a titration series resulting in AC50s (e.g., IC50s or EC50s). To confirm activity from the original screen, samples were reacquired from MLSCN and also synthesized in-house, and re-screened against the original assay at a higher density of titration points.
NCGC Assay Protocol Summary: Both enzyme and substrate were diluted in buffer composed of 50mM citric acid/KH2PO4, 10mM sodium taurocholate and 0.01% tween-20 at pH 5.9. The final concentration of the enzyme was 0.2 nM in both assays. The compound library was titrated in 7 to 15 concentrations for the primary screens with a final concentration ranging from 0.6 nM to 50 uM. This particular assay protocol was performed in 1536-well plate format as follows: Red fluorescence substrate assay: 2 uL enzyme 23 nL compound 1 uL substrate (final concentration of 30 uM) Incubate at room temperature (RT) for 20 minutes Read the plate in Viewlux plate reader (Ex=548(7) and Em=600(10)).
With `O=C(Nc1nccs1)c1ccc(NS(=O)(=O)c2ccc(Cl)cc2)cc1` the Potency was 1250 nM (active).
For `CC(C)(C)Oc1ccccc1Nc1nc(NCCO)nc(N2CCCC2)n1`, the Potency was 21.5 nM (active).
`Cc1cc(N2CCCCC2)nc2ccc(NC(=O)C3CCC(C)CC3)cc12` (stereo unspecified) was tested, and the Potency was 339 nM (active).
`Cc1cc(N2CCC(C)CC2)nc2ccc(NC(=O)C3CCC(C)CC3)cc12` (stereo unspecified) was tested, and the Potency was 164 nM (active).
With `CCCC1CCC(C(=O)Nc2ccc3nc(N4CCOCC4)cc(C)c3c2)CC1` (stereo unspecified) the Potency was 104 nM (active).
For `CCN(CC)c1cc(C)c2cc(NC(=O)C3CCC(C)CC3)ccc2n1` (stereo unspecified), the Potency was 940 nM (active).
With `Cc1ccc(S(=O)(=O)Nc2ccc(C(=O)Nc3cc(C)on3)cc2)cc1` the Potency was 90.7 nM (active).
In the case of `Cc1cc(N2CCN(c3ncccn3)CC2)nc2ccc(NC(=O)C3CCC(C)CC3)cc12` (stereo unspecified), the Potency is reported as 1890 nM (active).
`Cc1cc(Nc2cccc(Cl)c2)nc2ccc(NC(=O)C3CCC(C)CC3)cc12` (stereo unspecified) was tested, and the “inhibition” value was 27% (inactive).
`Cc1cc(N2CCOCC2)nc2ccc(NC(=O)C3CC3)cc12` was tested, and the Potency was 193 nM (active).
With `Cc1cc(N2CCOCC2)nc2ccc(NC(=O)C3CCC(C)CC3)cc12` (stereo unspecified) the Potency was 66 nM (active).
